Assay [1] has as its system CDKL2.
Assay [2] relates to CDKL5.
Assay [3] has as its system CHEK1.
The subject of assay [4] is CHEK2.
For assay [5], the system named is CHK2.
Assay [6] has as its system CIT.
The test system of assay [7] is CLK3.
Assay [8] deals with CLK4.

Take `O=C(Nc1n[nH]c2cc(-c3ccsc3)ccc12)C1CC1` [SB-732932]: the Kinases covered entry in assay [1] was “CDKL2”.

`Cc1cc(NC(=O)c2cccc(NC(=O)/C=C/CN(C)C)c2)ccc1Nc1nccc(-c2cccnc2)n1` [JNK-IN-7]: in assay [2], the Kinases covered result is on record as “CDKL5”.

As to `COc1cc(Nc2cnc(C#N)c(O[C@H](C)CN(C)C)n2)ncc1-c1cnn(C)c1` [CCT244747], in assay [3], the Kinases covered result is on record as “CHEK1”.

In the case of `FC1=CC(C3=NC2=CC(OC)=C(OC)C=C2C(N[C@H]4[C@H]([C@](C)(O)C)CNC4)=N3)=C(O)C=C1.Cl.Cl` [CCT241533], the Kinases covered entry in assay [4] is “CHEK2”.

With `CNc1nc(Nc2ccc(C(=O)N3CCOCC3)cc2OC)nc2[nH]cc(Cl)c12` [JH-II-127], the Kinases covered entry in assay [5] is given as “CHK2”.

Regarding `O=C(Nc1ccccc1)Nc1cccc(Oc2ccc3nccn3n2)c1` [TPKI-39], the Kinases covered result in assay [6] is recorded as “CIT”.

Consider `CC(C)C(=O)N[C@@H]1CCN(C(=O)Nc2nc3c(s2)-c2nc(-c4ccccc4Cl)ncc2CC3)C1` [BI00047804], for which the Kinases covered result in assay [7] is “CLK3”; in assay [8] it was “CLK4”.

For the compound `CCCNC(=O)c1ccc(Nc2ncc(C(F)(F)F)c(Nc3ccccc3C(C)=O)n2)c(Br)c1` [BI00801818], the Kinases covered result in assay [8] is recorded as “CLK4”.

For the origin of these results see article PMC7826789 (International Journal of Molecular Sciences, 2021).
